# Source: ChEMBL document CHEMBL1857833, “Screening and optimization of specific chemical series against human African Trypanosomiasis (HAT)”
# Several values for one entry are separate records, joined by “and”; a condition that tells them apart may be missing. Equal entries are not always repeated. In all, about 4,400 compounds went through this assay and about 390 (8.9%) showed an effect of 50% or more. Only a selection was taken, and strong results are over-represented in it overall.
# Test system: Trypanosoma brucei
# Experiment: DNDI: Inhibition of Human African Trypanosomiasis, SBRI 427, in vitro at 2 ug.mL-1
# Type: functional
row,SMILES,% inhibition
1,Cc1ccc(C)c(N2CCN(Cc3coc(-c4ccc(OC(F)(F)F)cc4)n3)CC2)c1,33%
2,CC(C)c1ccc(N/C(=N\O)c2ccnc(Oc3cccc(F)c3)c2)cc1,-2%
3,O/N=C(\Nc1ccon1)c1ccc(Oc2cccc3cccnc23)nc1,13%
4,CC(C)(C)CNCc1coc(-c2ccc(C(C)(C)C)cc2)n1,99%
5,Cc1ccc(/C(=N/O)NCC2CC2)c(Oc2ccc(F)cc2)n1,33%
6,COCC(C)N/C(=N\O)c1ccc(Oc2ccc(Cl)cc2)nc1 (stereo not given),31%
7,Cc1ccc(-c2nc(CNC3CCCCCCC3)co2)cc1,71%
8,CSCCN/C(=N\O)c1ccc(C)nc1Oc1cccc(F)c1,12%
9,O/N=C(/c1ccnc(Oc2ccc(F)c(Cl)c2)c1)N1CCN(c2ccccc2)CC1,58%
10,Cc1ccc(/C(=N/O)NCC(C)(C)C)c(Oc2ccc3ccccc3c2)n1,96%
11,Cc1ccc(/C(=N/O)N2CCCCC2)c(Oc2cc(Cl)ccc2Cl)n1,33%
12,Cc1ccc(/C(=N/O)N2CC=CC2)c(Oc2cccc3ccc(C)nc23)n1,28%
13,COc1cc(C)ccc1Oc1nc(C)ccc1/C(=N/O)NCC1CC1,100%
14,CCOc1ccccc1CN/C(=N\O)c1cccnc1OCC(C)C,3%
15,Clc1ccc(-c2nc(CN3CCN(c4ncccn4)CC3)co2)c(Cl)c1,58%
16,Cc1cc(C)cc(CN/C(=N\O)c2ccc(Oc3cc(C)cc(C(C)C)c3)nc2)c1,19%
17,Cn1nc(C(C)(C)C)cc1NCc1coc(-c2ccc(C(F)(F)F)cc2)n1,-8%
18,Cc1ccc(/C(=N/O)N2CCCCCC2)c(Oc2cccc(C(C)C)c2)n1,14%
19,CC1CCN(/C(=N\O)c2ccc(Oc3ccc(Cl)cc3)nc2)CC1,26%
20,CC(NCc1coc(-c2ccccc2Br)n1)C1CCCCC1 (stereo not given),-30% and -35%
21,O/N=C(\NCc1ccccc1F)c1cccnc1OCC(F)(F)F,-12%
22,CC(C)(C)CN/C(=N\O)c1ccnc(Oc2cc(Cl)ccc2Cl)c1,56%
23,CCC(C)(C)N/C(=N\O)c1ccc(C)nc1Oc1ccc(F)c(Cl)c1,-27%
24,CC(C)(C)CN/C(=N\O)c1ccc(Oc2ccc3oc4ccccc4c3c2)nc1,8%
25,CSCCN/C(=N\O)c1ccnc(Oc2ccc(F)c(Cl)c2)c1,5%

row,SMILES,% inhibition
1,CC(C)COc1ncccc1/C(=N/O)NCc1ccccc1,37%
2,C[C@@H]1C(NCc2coc(-c3ccccc3Br)n2)C[C@H]2C[C@@H]1C2(C)C (stereo not given in full),100%
3,CC(C)COc1ncccc1/C(=N/O)NCC(C)(C)C,95%
4,CCCC(CCC)NCc1coc(-c2ccc(O)cc2)n1,14%
5,O/N=C(\NCc1ccccc1F)c1ccnc(Oc2ccc(F)c(Cl)c2)c1,44%
6,CN(Cc1coc(-c2ccc(Br)cc2)n1)CC1OCCO1,11%
7,CC(C)C(C)NCc1coc(-c2ccc(O)cc2)n1 (stereo not given),33%
8,CCCCN(C)Cc1coc(-c2ccccc2)n1,6%
9,Clc1ccccc1-c1nc(CN2CCCc3ccccc32)co1,1%
10,CSc1ccccc1Oc1ncccc1/C(=N/O)N1CCOCC1,8%
11,Cc1cc(C)cc(CN/C(=N\O)c2cccnc2OCc2ccccc2F)c1,83%
12,COc1ccc(Oc2ncccc2/C(=N/O)NCCSC)cc1,10%
13,COCC(C)N/C(=N\O)c1cccnc1Oc1ccc(C)c2c1CCC2 (stereo not given),12%
14,CC1CCC(N/C(=N\O)c2ccc(Oc3ccc4ccccc4c3)nc2)CC1 (stereo not given),-9%
15,CCC(NCc1coc(-c2ccc(OC(F)(F)F)cc2)n1)c1ccccc1 (stereo not given),-21%
16,CCC(C)(C)N/C(=N\O)c1cccnc1OCC(C)(C)C,11%
17,Cc1ccccc1CN/C(=N\O)c1cccnc1Oc1c(F)cccc1F,95%
18,O/N=C(\NC1CCCCC1)c1ccnc(Oc2ccc(F)c(Cl)c2)c1,88%
19,Cc1ccc(/C(=N/O)NC(C)C)c(OCc2ccccn2)n1,11%
20,Oc1ccc(-c2nc(CNC3CCCCCCCCCCC3)co2)cc1,60%
21,Cc1cccc(N2CCN(Cc3coc(-c4ccccc4F)n3)CC2)c1C,-33%
22,FC(F)(F)c1ccc(-c2nc(CN3CCC4(CC3)OCCO4)co2)cc1,-8%
23,Cc1ccc(/C(=N/O)NCC2CCCCC2)c(Oc2c(F)c(F)cc(F)c2F)n1,12%
24,Cc1ccc(Oc2nc(C)ccc2/C(=N/O)NC2CC2)cc1,30%
25,COCCN(CCOC)Cc1coc(-c2ccc(O)cc2)n1,38%

row,SMILES,% inhibition
1,CC(C)COc1ncccc1/C(=N/O)NCc1ccco1,3%
2,Fc1ccc(N2CCN(Cc3coc(-c4ccccc4Br)n3)CC2)cc1,-6%
3,CN(C)CCN(Cc1ccccc1)Cc1coc(-c2cccc(F)c2)n1,-25%
4,CCC(CC)N/C(=N\O)c1ccc(Oc2cc(C)cc(C)c2)nc1,94%
5,Cc1ccc(/C(=N/O)NCC(C)(C)C)c(Oc2cc(Cl)ccc2Cl)n1,100%
6,CCc1ccc(Oc2ccc(/C(=N/O)Nc3ccccc3)cn2)cc1,17%
7,CCOc1ccccc1-c1nc(CN(CCOC)C(C)C)co1,1%
8,Cc1ccc(/C(=N/O)NC2CCC2)c(Oc2ccc3ccccc3c2)n1,7%
9,O/N=C(/c1ccc(Oc2cccc(F)c2)nc1)N1CCCCC1,5%
10,CCOc1ccccc1N(Cc1ccccc1)Cc1coc(-c2cccc(F)c2)n1,1%
11,O/N=C(/c1ccnc(Oc2cccc3ccccc23)c1)N1CCSC1,22%
12,CCC(CC)N/C(=N\O)c1cccnc1Oc1ccccc1F,96%
13,CC(C)COc1ncccc1/C(=N/O)N(C)Cc1cccnc1,-1%
14,CCC(CC)NCc1coc(-c2ccc(OC)cc2)n1,-11%
15,Cc1ccc(CCNCc2coc(-c3cccc(F)c3)n2)cc1,-9%
16,Cc1ccc(/C(=N/O)NC2CC2)c(Oc2cccc3cccnc23)n1,29%
17,CCOc1ccccc1-c1nc(CN2CCN(c3cccc(OC)c3)CC2)co1,-3%
18,C=CCN(C)Cc1coc(-c2ccc(OC)cc2)n1,18%
19,c1ccc2c(-c3nc(CN4CCC5(CC4)OCCO5)co3)cccc2c1,1%
20,CCOc1ccc(-c2nc(Cn3ccnc3C(C)C)co2)cc1,10%
21,CC(C)(C)COc1ncccc1/C(=N/O)NCc1ccccc1,17%
22,Cc1ccccc1-c1nc(CN2CCC(N3CCCCC3)CC2)co1,14%
23,COCCN/C(=N\O)c1cccnc1OCC(C)C,-7%
24,Cc1ccc(-c2nc(CNC(C)CC(C)C)co2)cc1 (stereo not given),4%
25,CC1CC(N/C(=N\O)c2cccnc2Oc2c(F)cccc2F)CC(C)(C)C1 (stereo not given),98%
